Here are results for 40 compounds from PubChem BioAssay.

Each structure is given as a SMILES string. Values without a mark were called inactive. How the calls were made is not given here.

The target in this experiment is Pantothenate synthetase (Mycobacterium tuberculosis (strain ATCC 25618 / H37Rv)) (UniProt P9WIL5). Description: Coupled enzyme confirmation of inhibitors against recombinant Mtb PanC (AID 375).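 Further: 0% = full reaction with vehicle and 100% = no enzyme background.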 Conditions: coupled enzyme assay; at 10 µM, active compounds read high.
Pantothenate synthetase (Mycobacterium tuberculosis (strain ATCC 25618 / H37Rv)), sequence (P9WIL5 whole entry, looked up): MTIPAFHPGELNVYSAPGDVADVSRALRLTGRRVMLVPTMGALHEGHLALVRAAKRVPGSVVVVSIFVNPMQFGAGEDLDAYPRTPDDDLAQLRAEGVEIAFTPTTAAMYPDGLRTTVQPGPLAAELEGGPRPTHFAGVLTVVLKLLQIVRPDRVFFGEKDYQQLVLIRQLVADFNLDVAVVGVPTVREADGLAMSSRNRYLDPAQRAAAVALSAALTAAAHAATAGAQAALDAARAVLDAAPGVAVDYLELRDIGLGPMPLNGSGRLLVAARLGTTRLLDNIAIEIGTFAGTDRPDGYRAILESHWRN
As for `CC1CCN(S(=O)(=O)c2ccc(Br)s2)CC1`, the inhibition was 0%.
In the case of `O=C(NCC1CCCO1)c1ccc(N2CCCCC2)nc1` (stereo not given) it was 0%; in that of `C/C(N)=C(/C#N)C(=O)COC(=O)c1cc(S(=O)(=O)N2CCCCC2)ccc1C`, 0%.
For the compound `O=C(CN1C(=O)CCSc2ccccc21)Nc1ccccc1`, the inhibition was 0%.
To `O=c1[nH]cnc2c1nc(SCc1ccccc1)n2C1OC(CO)C(O)C1O` (stereo not given) belongs 0%.
In the case of `CCOc1ccc(N(CC(=O)NCC2CCCO2)S(=O)(=O)c2ccc(OC)c(OC)c2)cc1` (stereo not given) it was 0%; in that of `O=C(COC(=O)C1CC(=O)N(c2ccccc2)C1)c1ccccc1` (stereo not given), 0%.
To `CN(C)S(=O)(=O)c1ccc2c(c1)c(=O)c(C(=O)NCCCN1CCCCCC1)cn2C` belongs 0%; to `CN(C)c1nc(Nc2ccc(Cl)cc2)nc(OCC#N)n1`, 6%.
For `COc1ccccc1CNC(=O)C(C)NS(=O)(=O)c1ccccc1` (stereo not given), the inhibition is 3%.
In the case of `CCOC(=O)Nc1cc(OC)c(OC)cc1Cc1nccc2cc(OC)c(OC)cc12`, the inhibition is 0%.
In the case of `CS(=O)(=O)N(CC(=O)Nc1cccc(F)c1)Cc1ccccc1` it was 0%; in that of `Cc1nc2ccc(N3C(=O)CCC3=O)cc2[nH]1`, 5%.
With `CCCC(=O)Nc1cccc(NC(=O)CN2CCN(c3ccccc3OC)CC2)c1`, the inhibition is 0%.
In the case of `Nc1ccc(S(=O)(=O)Nc2ccccn2)cc1` it was 0%.
On to `Cc1ccc(C(C)n2cc(C(=O)NCCN3CCN(C)CC3)nn2)cc1` (stereo not given), for which the inhibition is 0%.
To `CC1CCN(CC(O)COC2CCC(C(C)(C)C)CC2)CC1` (stereo not given) belongs 0%.
Turning to `CCCCOc1ccc(C2C3CN(C(=O)OCC)CC=C3C(C#N)=C(N)C2(C#N)C#N)cc1OC` (stereo not given), the inhibition is 0%.
To `O=C(CCCc1cccs1)Nc1nc2c(s1)CCCC2` belongs 2%.
To `CCOC(=O)c1cccc(NC(=O)CCn2nnc3ccccc32)c1` belongs 0%.
For `CC(Sc1n[nH]c(=O)[nH]c1=O)C(=O)OCc1ccccc1` (stereo not given), the inhibition is 2%.
With `Cc1ccc(CNC(=O)C2CCN(S(=O)(=O)c3c(C)noc3C)CC2)cc1`, the inhibition was 3%.
As for `Cc1nc2ccccn2c1/C(O)=C1\C(=O)C(=O)N(CCCN(C)C)C1c1ccc(F)cc1` (stereo not given), the inhibition is 4%.
In the case of `COc1ccc(OC)c(C(C)NC=O)c1` (stereo not given) it was 4%.
For `Cc1cc(C)cc(-n2nnc(C(=O)NCc3ccco3)c2N)c1`, the inhibition is 0%.
In the case of `CCCNC(=O)C1=C(C)C(=O)OC12CCC(C)CC2` (stereo not given) it was 0%; in that of `CC(=O)N(C)C1(c2nnnn2CCOC(=O)Nc2ccc(Cl)cc2)CCCCC1`, 0%; in that of `CCOC(=O)c1ccc2nc(C)c3c(c2c1)OC(C)C3` (stereo not given), 0%.
Consider `O=C(CSc1nnnn1Cc1ccccc1)Nc1ccc2c(c1)OCO2`, for which the inhibition is 1%.
In the case of `CC(O)c1c(OCc2ccccc2)ncnc1OCc1ccccc1` (stereo not given) it was 0%; in that of `CCCSc1nc2c(cnn2-c2ccc(C)cc2)c(=O)[nH]1`, 0%; in that of `CC(C)C(C(=O)Nc1ccc2c(c1)OCCO2)N1C(=O)c2ccccc2C1=O` (stereo not given), 0%.
To `COc1cccc(N(C(=O)c2ccco2)C(C(=O)NC2CCCC2)c2ccc(N(C)C)cc2)c1` (stereo not given) belongs 0%; to `CCOC(=O)C1=C(C)NC(C)=C(C(=O)OC)C1c1cccc([N+](=O)[O-])c1` (stereo not given), 7%.
In the case of `O=S(=O)(c1cccc2c(S(=O)(=O)N3CCCC3)cccc12)N1CCCC1` it was 0%; in that of `C[C@]12CC[C@@H]3c4ccc(O)cc4C(=O)C[C@H]3[C@@H]1CC[C@@H]2O`, 0%.
As for `c1ccc(OCc2nc(-c3ccccc3)no2)cc1`, the inhibition is 0%.
To `COc1cccc(-c2nnc(NC(=O)c3ccccc3Br)o2)c1` belongs 0%; to `Cc1ccccc1CNS(=O)(=O)c1ccc2c(c1)OCCO2`, 0%; to `Cc1ccc(C2/C(=C(/O)c3cnn(-c4ccccc4)c3C)C(=O)C(=O)N2CCN2CCOCC2)o1` (stereo not given), 1%.
